Experimental findings from PubChem BioAssay (NCATS) are described below.

The test system of test [1] is CRL-7250. The experiment in a line: Cytotoxic Profiling of Annotated Libraries Using Quantitative High-Throughput Screening (AID 1296008). As to max response: % is scaled to controls: 0 for no effect and ±100 for the full control effect. The note with it: Five cell lines viability, CellTiter-Glo ATP luminescence, 48-72 h; max response: hits give low values. An outline of the steps: (§1)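 Cytotoxicity was measured as CellTiter-Glo ATP luminescence, read after 10 min at room temperature. Compound treatment of the cells lasted 48 or 72 hr at 37 degrees Celsius in a qHTS format.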
A general note: ATP-based viability assays read luminescence as a measure of living cells.

Test [2] concerns HEK293. The test is described as above. Conditions: Five cell lines viability, CellTiter-Glo ATP luminescence, 48-72 h; max response: hits give low values. An outline of the steps:
as §1

For test [3], the system named is KB-3-1. The test is described as above. Conditions: Five cell lines viability, CellTiter-Glo ATP luminescence, 48-72 h; max response: hits give low values. The gist of the method: as §1
The subject of test [4] is NIH3T3. The test is described as above. Conditions: Five cell lines viability, CellTiter-Glo ATP luminescence, 48-72 h; max response: hits give low values. The gist of the method: as §1
Test [5] has as its system W2. In words: qHTS profiling for inhibitors of Plasmodium falciparum proliferation (AID 504749). The note with it: P. falciparum in erythrocytes, SYBR Green DNA, 72 h; series mostly up to 28.7 µM. The gist of the method: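 SYBR Green fluorescence of parasite DNA, read after lysis and overnight dark incubation, measured growth over 72 h in erythrocyte culture at 0.3% parasitemia and 2.5% hematocrit. Data normalised to DMSO and 0.29 uM artemisinin, with plate-drift correction.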
On the technique in general: Quantitative high-throughput screening tests each substance at several concentrations.

The test system of test [6] is HaCat. The experiment in a line: Cytotoxic Profiling of Annotated Libraries Using Quantitative High-Throughput Screening (AID 1296008). As to max response: % is scaled to controls: 0 for no effect and ±100 for the full control effect. Conditions: Five cell lines viability, CellTiter-Glo ATP luminescence, 48-72 h; max response: hits give low values. The gist of the method: as §1
In test [7] the test system is MCC-13. The experiment in a line: qHTS assay to identify novel small-molecules to repurpose for Merkel cell carcinoma treatment (AID 1296009). The note with it: MCC and control cell lines, CellTiter-Glo viability, 72 h; series mostly up to 46 µM. The gist of the method: (§2)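 Cell viability, measured as CellTiter-Glo luminescence, was normalized between DMSO and no-cell wells. The cells had been exposed to 8- or 11-point compound dilutions for 72 hr at 37 degree celsius.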

For test [8], the system named is HACAT. Described as above. Conditions: MCC and control cell lines, CellTiter-Glo viability, 72 h; at 44.8 µM (top of the series) unless noted. An outline of the steps:
as §2

Test [9] has as its system HEK293T. Described as above. Conditions: MCC and control cell lines, CellTiter-Glo viability, 72 h; at 44.8 µM (top of the series). An outline of the steps:
as §2

Several values for one entry are separate records, joined by “and”; a condition that tells them apart may be missing. Identical values can stand only once. Inconclusive results are not listed. The source holds several records for some structures; these can differ, active in one and inactive in another. A number with no mark means an inactive call. Activity calls are given as the source filed them. Calls follow the shape of the dose curve; as a rule, active = well fitted inhibition curve with a large enough effect; inconclusive = small, poorly fitted or top-dose-only effect; inactive = flat fitted curve, though single readings scatter.
Also: nearly all actives have a fitted effect of over 60% in size.
Potency is read from the fitted curve at half-maximal effect.

Take `CNC(=O)c1ccccc1Sc1ccc2c(/C=C/c3ccccn3)n[nH]c2c1`: the Potency is 5.8 µM (active) in test [1]; 23.7 µM (active) and 14.6 µM (active) in test [2]; 11.6 µM (active) in test [3]; 8.41 µM (active) and 7.31 µM (active) in test [4]. Further, in test [3], the max response is -28.7%.
For the compound `C#Cc1cccc(Nc2ncnc3cc(OCCOC)c(OCCOC)cc23)c1`, the Potency in [5] is 4.26 µM (active); in [1] it was 18.7 µM (active) and 8.41 µM (active); in test [2], 16.6 µM (active); in [6], 5.9 µM (active) and 944 nM (active) and 651 nM (active). Moreover, the max response in test [3] is -10.3% and -1.91%. In [7], the Potency entry is “inactive”.
Take `Cn1cc(-c2ccc3nnc(C(F)(F)c4ccc5ncccc5c4)n3n2)cn1`: the max response in test [1] was -14.4%; in test [2], -1.08%; in test [6] it was -1.46%; in test [3] it was 5.05% and 7.07%; in test [4] it was -35.7%. Also, the Potency entry in test [7] is “inactive”.
Take `CCCS(=O)(=O)Nc1ccc(F)c(C(=O)c2c[nH]c3ncc(Cl)cc23)c1F`: the max response was -1.21% in test [1]; -1.82% in test [6]; -9.42% and -0.0181% in [3]; -18.6% in test [4]. In addition, in test [2], the Potency was 14.8 µM (active). Also, the Potency result in test [7] is “inactive”.
`COc1ccccc1-c1cccc(-c2c(O)c3cc(C#N)c(Cl)cc3[nH]c2=O)c1`: the Potency in test [1] was 8.55 µM (active); in test [2] it was 3.4 µM (active); in [6], 19.1 µM (active); in test [4] it was 21.5 µM (active). The max response in test [3] was -25.1%. The Potency result in test [7] was “inactive”.
On to `CN[C@@H](C)C(=O)N[C@H]1CCCC[C@H]2CC[C@@H](C(=O)N[C@@H](c3ccccc3)c3cn(CCCCc4ccc(CCCCn5cc([C@@H](NC(=O)[C@@H]6CC[C@@H]7CCCC[C@H](NC(=O)[C@H](C)NC)C(=O)N76)c6ccccc6)nn5)cc4)nn3)N2C1=O`, for which the max response in test [1] was -4.97%. The outcome in [2], in test [6], in test [4], in test [8] and in [9] was inactive. Moreover, in test [7], the Potency result is “inactive”.
Consider `CS(=O)(=O)c1ccc(C(=O)Nc2ccc(Cl)c(-c3ccccn3)c2)c(Cl)c1`, for which the max response in test [1] was -4.31% and 3.97%; in [2] it was -6.21%; in [6], -0.0394%; in test [3], 9.49% and -9.43%; in [4], -17.3% and -11.2%. Further, the Potency entry in test [7] is “inactive”.
In the case of `CCOc1ccn(-c2ccc(F)cc2)c(=O)c1C(=O)Nc1ccc(Oc2ccnc(N)c2Cl)c(F)c1`, the max response in test [1] was -27.8%. The Potency in [2] was 26.4 µM (active); in [6], 23.5 µM (active); in [3], 13.2 µM (active). For the same compound, in test [7], the Potency entry is “inactive”.
On to `Cc1n[nH]c(C)c1Cc1sc2c(c1C(=O)N1C[C@H](O)CO1)c(=O)n(C)c(=O)n2CC(C)C`, for which the max response was -7.94% in test [1]; -3.78% and -14.4% in [6]. The Potency in test [2] is 0.184 µM (active). For the same compound, the outcome in test [3] was inactive. The Potency entry in test [7] is “inactive”.
In the case of `C[C@]1(c2nc3c(C(N)=O)cccc3[nH]2)CCCN1`, the max response in test [1] is -16.5%; in test [2], -23.2%; in test [3] it was -0.184%; in [4], -22%. The Potency entry in test [7] is “inactive”.
Take `CC1(C)SCCN(S(=O)(=O)c2ccc(OCC#CCO)cc2)[C@@H]1C(=O)NO`: the max response in [1] is -4.21%; in [2], -25.6%; in test [4] it was -11.8%. Moreover, the compound was called inactive in test [3]. Moreover, in test [7], the Potency result is “inactive”.
Consider `OCCn1cc(-c2cnc3nnn(Cc4ccc5ncccc5c4)c3n2)cn1`, for which the max response was -20.1% in test [1]; -13.9% in test [2]; -20.1% in test [6]; 1.4% and -22% in [3]; -29.5% in test [4]. In test [7], the Potency entry is “inactive”.
As for `NNCCc1ccccc1`, the compound was classed as inactive in test [1]. Moreover, the max response in test [2] is -15.3%; in test [6], -0.0842% and -11.1%; in [3], -10.1% and -6.14%; in test [4], 1.01%. Also, in test [7], the Potency entry is “inactive”.
Turning to `CO[C@@H]1[C@H](N(C)C(=O)c2ccccc2)C[C@H]2O[C@]1(C)n1c3ccccc3c3c4c(c5c6ccccc6n2c5c31)C(=O)NC4`, the Potency in test [1] was 1.48 µM (active); in [2] it was 8.33 µM (active); in test [6], 3.72 µM (active); in test [3], 3.32 µM (active); in test [4], 1.66 µM (active); in test [7], 2.96 µM (active).
`O=C(c1cc(Cc2n[nH]c(=O)c3ccccc23)ccc1F)N1CCN(C(=O)C2CC2)CC1`: in test [1], the Potency was 9.35 µM (active). Also, the max response in test [2] was -77.6%; in test [6], -1.1%; in [3], -21.2% and -8.64%; in [4], -27.5% and -49.1%. In addition, in test [7], the Potency entry is “inactive”.
Turning to `CC1(C)Cc2c(-c3ccccc3)c(-c3ccc(Cl)cc3)c(CC(=O)O)n2C1`, the max response in test [1] was 2.44%; in test [6], -5.26% and -28.4%; in test [3] it was -7.08%; in test [4], -5.92%. Also, the Potency in test [2] is 14.6 µM (active). The Potency entry in [7] is “inactive”.
Consider `C1COC(NC(C2CC2)C2CC2)=N1`, for which the Potency entry in [5] and in test [7] was “inactive” throughout. The max response in test [1] is 1.84% and -1.88%; in test [2], 3.3% and -8.9%. In addition, the call in [3] and in test [4] was inactive.
